Reference: PubChem BioAssay (NCATS)
Inconclusive results are not listed. Calls of active or inactive are those of the source. Calls follow the shape of the dose curve; as a rule, active = well fitted curve in the direction sought with a large enough effect; inconclusive = small, poorly fitted or top-dose-only effect, or another doubt; inactive = no such curve, though single readings can be large; an effect the other way counts as inactive or inconclusive.

Assays:
[1] = qHTS of pediatric cancer cell lines to identify multiple opportunities for drug repurposing: Primary screen for SK-N-SH cells (AID 1347098); also: nearly all actives have a fitted effect of over 65% in size
Outline: (§1)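 Cells (500-1,000/well) rested 5 h, then received compounds for 48 h; metabolically active cells were measured by CellTiter-Glo luminescence. Final concentrations spanned up to 46 µM (MIPE, 11-point) or 0.59 nM-46 µM (NPC, 8-point) in primary screens, 11-point in follow-ups.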

[2] = qHTS of pediatric cancer cell lines to identify multiple opportunities for drug repurposing: Primary screen for NB1643 cells (AID 1347099); also: nearly all actives have a fitted effect of over 50% in size
Outline: (§2)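 Quantitative HTS format: each compound titrated (MIPE 11 points from 0.78 nM, NPC 8 points from 0.59 nM) onto cells plated 5 hours earlier. After 48 h at 37 degrees C, CellTiter-Glo luminescence was recorded.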

[3] = qHTS of pediatric cancer cell lines to identify multiple opportunities for drug repurposing: Primary screen for LAN-5 cells (AID 1347100)
Outline: as §1

[4] = qHTS of pediatric cancer cell lines to identify multiple opportunities for drug repurposing: Primary screen for BT-12 cells (AID 1347101); also: nearly all actives have a fitted effect of over 25% in size
Outline: as §1

[5] = qHTS of pediatric cancer cell lines to identify multiple opportunities for drug repurposing: Primary screen for Rh18 cells (AID 1347102); also: nearly all actives have a fitted effect of over 65% in size
Outline: as §1

[6] = qHTS of pediatric cancer cell lines to identify multiple opportunities for drug repurposing: Primary screen for OHS-50 cells (AID 1347103); also: nearly all actives have a fitted effect of over 40% in size
Outline: as §1

[7] = qHTS of pediatric cancer cell lines to identify multiple opportunities for drug repurposing: Primary screen for RD cells (AID 1347104); also: nearly all actives have a fitted effect of over 55% in size
Outline: as §2

[8] = qHTS of pediatric cancer cell lines to identify multiple opportunities for drug repurposing: Primary screen for MG 63 (6-TG R) cells (AID 1347105); also: nearly all actives have a fitted effect of over 50% in size
Outline: as §2

[9] = qHTS of pediatric cancer cell lines to identify multiple opportunities for drug repurposing: Primary screen for Rh30 cells (AID 1347107); also: nearly all actives have a fitted effect of over 75% in size
Outline: as §1

[10] = qHTS of pediatric cancer cell lines to identify multiple opportunities for drug repurposing: Primary screen for Rh41 cells (AID 1347108); also: nearly all actives have a fitted effect of over 70% in size
Outline: as §2

[11] = qHTS of pediatric cancer cell lines to identify multiple opportunities for drug repurposing: Primary screen for control Hh wild type fibroblast cells (AID 1347106); also: nearly all actives have a fitted effect of over 55% in size
Outline: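 Cells (500-1,000/well) in growth media were settled 5 h at 37 degrees C, then given compounds for 48 h. Viability was read as CellTiter-Glo luminescence. Primary runs used MIPE at 11 points (0.78 nM-46 µM) and NPC at 8 points (0.59 nM-46 µM); follow-ups used 11 points.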

[12] = qHTS of pediatric cancer cell lines to identify multiple opportunities for drug repurposing: Confirmatory screen for NB1643 cells (AID 1347109); also: nearly all actives have a fitted effect of over 45% in size
Outline: as §1

[13] = qHTS of pediatric cancer cell lines to identify multiple opportunities for drug repurposing: Confirmatory screen for A673 cells (AID 1347110);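 also: cells exposed to compound for 48 h before the viability read; nearly all actives have a fitted effect of over 65% in size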
Outline: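 A673 cells seeded at 500-1,000 cells/well, rested 5 h, then dosed; primary MIPE 11-point (0.78 nM to 46 µM), NPC (0.59 nM to 46 µM); confirmatory 11-point. CellTiter-Glo luminescence after 48 h.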

[14] = qHTS of pediatric cancer cell lines to identify multiple opportunities for drug repurposing: Confirmatory screen for SK-N-MC cells (AID 1347111);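 also: cells exposed to compound for 48 h before the readout; nearly all actives have a fitted effect of over 70% in size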
Outline: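 Seed 500-1,000 cells/well; rest 5 h at 37 degrees C. Pin-transfer compounds, 11-point titration. Incubate 48 h. Add CellTiter-Glo, 15 min RT, read luminescence.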

[15] = qHTS of pediatric cancer cell lines to identify multiple opportunities for drug repurposing: Confirmatory screen for DAOY cells (AID 1347114); also: nearly all actives have a fitted effect of over 65% in size
Outline: (§3)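 Viability measured as metabolically active cells via CellTiter-Glo luminescence following 48 hours of compound exposure, 11-point dilutions in confirmatory testing. 500-1,000 cells/well plated 5 hours before dosing; controls were DMSO and 2.3 µM bortezomib.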

[16] = qHTS of pediatric cancer cell lines to identify multiple opportunities for drug repurposing: Confirmatory screen for BT-37 cells (AID 1347117); also: nearly all actives have a fitted effect of over 55% in size
Outline: as §1

[17] = qHTS of pediatric cancer cell lines to identify multiple opportunities for drug repurposing: Confirmatory screen for BT-12 cells (AID 1347112); also: nearly all actives have a fitted effect of over 55% in size
Outline: as §1

[18] = qHTS of pediatric cancer cell lines to identify multiple opportunities for drug repurposing: Confirmatory screen for LAN-5 cells (AID 1347113); also: nearly all actives have a fitted effect of over 65% in size
Outline: as §1

[19] = qHTS of pediatric cancer cell lines to identify multiple opportunities for drug repurposing: Confirmatory screen for NB-EBc1 cells (AID 1347115);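 also: cells exposed to compound for 48 h before the viability read; nearly all actives have a fitted effect of over 45% in size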
Outline: as §1

[20] = qHTS of pediatric cancer cell lines to identify multiple opportunities for drug repurposing: Confirmatory screen for SJ-GBM2 cells (AID 1347116); also: nearly all actives have a fitted effect of over 60% in size
Outline: as §3

Measured: Potency
Potency is read from the fitted curve at half-maximal effect.

O=c1[nH]c(=O)n(C2CCCO2)cc1F (configuration not stated)
inactive: [1] | [2] | [3] | [4] | [5] | [6] | [7] | [8] | [9] | [10]

Fc1cc(-c2cccc3ncc(-c4cnn(C5CCNCC5)c4)nc23)cc(F)c1CN1CCOCC1
active: [1] 24.1 µM | [2] 18.7 µM | [3] 26.4 µM | [4] 27.3 µM | [5] 20.9 µM | [6] 19.3 µM | [7] 18.7 µM | [9] 23.5 µM | [10] 23.5 µM

Cc1cc(Nc2cc(N3CCN(C)CC3)nc(C=Cc3ccccc3)n2)n[nH]1
active: [1] 3.5 µM | [2] 34 µM | [3] 0.679 µM | [4] 7.89 µM | [5] 3.82 µM | [6] 2.22 µM | [7] 21.5 µM | [8] 21.5 µM | [11] 38.2 µM | [9] 34 µM | [10] 10.8 µM

Cc1cc(Nc2cc(N3CCN(C)CC3)nc(Sc3ccc(NC(=O)C4CC4)cc3)n2)n[nH]1
inactive: [11]
active: [1] 21.5 µM | [2] 20.9 µM | [3] 0.105 µM | [4] 21.7 µM | [5] 16.6 µM | [6] 6.85 µM | [7] 18.7 µM | [9] 18.7 µM | [10] 11.8 µM | [12] 4.14 µM | [13] 13.1 µM | [14] 0.131 µM

CN1CCC(CNc2ccc3ncc(-c4cccc(OC(F)(F)F)c4)n3n2)CC1
active: [1] 7.64 µM | [2] 18.7 µM | [3] 14.8 µM | [4] 27.3 µM | [5] 18.7 µM | [6] 4.85 µM | [7] 18.7 µM | [8] 23.5 µM | [11] 18.7 µM | [9] 23.5 µM | [10] 18.7 µM

O=C(C=Cc1c(C(=O)O)[nH]c2cc(Cl)cc(Cl)c12)Nc1ccccc1
inactive: [1] | [2] | [3] | [4] | [5] | [6] | [7] | [11] | [9] | [10]

COc1cc2c(NC3CCN(C(C)C)CC3)nc(C3CCCCC3)nc2cc1OCCCN1CCCC1
active: [1] 10.8 µM | [2] 20.9 µM | [3] 20.9 µM | [4] 27.3 µM | [5] 23.5 µM | [6] 19.3 µM | [7] 11.8 µM | [9] 18.7 µM | [10] 11.8 µM | [12] 23.3 µM | [13] 18.5 µM | [14] 4.14 µM | [15] 9.27 µM | [16] 26.1 µM

C[C@@]12O[C@@H](C[C@]1(O)CO)n1c3ccccc3c3c4c(c5c6ccccc6n2c5c31)CNC4=O
active: [1] 1.92 µM | [2] 1.66 µM | [3] 0.132 µM | [4] 8.63 µM | [5] 3.32 µM | [6] 0.217 µM | [7] 6.62 µM | [8] 4.69 µM | [11] 23.5 µM | [10] 7.43 µM | [12] 1.85 µM | [13] 1.04 µM | [14] 0.261 µM | [17] 14.7 µM | [18] 5.22 µM | [19] 5.85 µM | [20] 18.5 µM | [16] 2.93 µM
inactive: [9]

C[C@H]1C[C@@H]2[C@@H]([C@@H](O)C[C@@]3(C)[C@H]2CC[C@]3(O)C(=O)CO)[C@@]2(C)C=CC(=O)C=C12
inactive: [1] | [2] | [3] | [4] | [5] | [6] | [7] | [8] | [9] | [10]

Cc1nc(Nc2n[nH]c3c2CN(C(=O)N[C@H](CN(C)C)c2ccccc2)C3(C)C)c2sccc2n1
active: [1] 17.1 µM | [2] 0.935 µM | [3] 0.418 µM | [4] 2.43 µM | [5] 1.32 µM | [6] 0.0032 µM | [7] 2.96 µM | [8] 9.35 µM | [11] 14.8 µM | [10] 6.62 µM | [13] 13.1 µM | [17] 13.1 µM
inactive: [19] | [20]

CC1=C(CO)C(=O)O[C@@H]([C@@H](C)[C@H]2CC[C@H]3[C@@H]4C[C@H]5O[C@]56[C@@H](O)C=CC(=O)[C@]6(C)[C@@H]4CC[C@]23C)C1
inactive: [14] | [15] | [19] | [20] | [16]
active: [1] 3.41 µM | [2] 0.132 µM | [3] 0.187 µM | [4] 0.769 µM | [5] 2.64 µM | [6] 4.85 µM | [7] 0.418 µM | [9] 2.35 µM | [10] 1.18 µM | [13] 18.5 µM | [17] 10.4 µM
